Measured values as given in PubChem BioAssay (NCI).
The panel holds about 79,000 compounds, 15% with a hit somewhere; the sample as a whole holds those more often. Activity calls are given as the source filed them. No stated cut-off is given here; in the data, active means growth inhibition above about 70%; inactive means the rest.

Assays:
[1] = NCI Yeast Anticancer Drug Screen. Data for the wt1 strain (AID 149);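 further: 0% = growth of vehicle-treated wt1 cultures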; settings: S. cerevisiae wt1 strain (SPY 50644) growth inhibition, stronger effect = higher value
Outline: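 The wt1 strain was treated with compounds, and growth was compared with vehicle-treated cultures to give inhibition.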

[2] = NCI Yeast Anticancer Drug Screen. Data for the rad50EPP+ strain (AID 151);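 further: 0% = growth of vehicle-treated control cultures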; settings: S. cerevisiae rad50 mutant strain, stronger effect = higher value
Outline: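 Growth inhibition read against vehicle controls in rad50EPP+ yeast, a strain altered in DNA damage repair, after compound exposure.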

[3] = NCI Yeast Anticancer Drug Screen. Data for the mgt1 strain (AID 153); settings: S. cerevisiae mgt1 mutant growth inhibition, stronger effect = higher value
Outline: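 mgt1 yeast grown with test compound; read-out is growth inhibition versus vehicle-treated cultures.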

[4] = NCI Yeast Anticancer Drug Screen. Data for the rad50 strain (AID 155);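 further: 0% = growth of vehicle-only cultures of the same strain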; settings: S. cerevisiae rad50 strain growth inhibition, stronger effect = higher value
Outline: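 Cells are treated with compound, grown, and their growth is then scored against vehicle-only cultures of the same repair-deficient yeast strain.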

[5] = NCI Yeast Anticancer Drug Screen. Data for the mec2-1 strain (AID 157); settings: S. cerevisiae mec2-1 strain, stronger effect = higher value
Outline: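 Yeast mec2-1 mutant treated with compound. Readout: growth inhibition vs vehicle controls.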

[6] = NCI Yeast Anticancer Drug Screen. Data for the rad14 strain (AID 159);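 further: 0% = growth of vehicle-treated control cultures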; settings: S. cerevisiae rad14 strain growth inhibition, stronger effect = higher value
Outline: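 Readout: yeast growth inhibition, referenced to vehicle-only cultures. Strain bears a defined alteration in DNA damage repair.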

[7] = NCI Yeast Anticancer Drug Screen. Data for the sgs1 mgt1 strain (AID 161);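 further: 0% = growth of cultures given vehicle only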; settings: S. cerevisiae sgs1 mgt1 strain, stronger effect = higher value
Outline: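 Test agents were incubated with a DNA-repair-mutant yeast strain. Growth was then read and compared against vehicle-treated controls.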

[8] = NCI Yeast Anticancer Drug Screen. Data for the CLN2oe strain (AID 163);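 further: 0% = growth of vehicle-only control cultures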; settings: S. cerevisiae CLN2oe strain, stronger effect = higher value
Outline: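 Read-out: yeast growth inhibition, expressed relative to vehicle-only controls. The strain bears an engineered cell-cycle alteration.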

[9] = NCI Yeast Anticancer Drug Screen. Data for the cln2 rad14 strain (AID 165);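 further: 0% = growth equal to vehicle treated cultures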; settings: S. cerevisiae cln2 rad14 strain, stronger effect = higher value
Outline: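 cln2 rad14 yeast strain; compound exposure; growth inhibition read vs vehicle controls.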

[10] = NCI Yeast Anticancer Drug Screen. Data for the bub3 strain (AID 167); settings: S. cerevisiae bub3 mutant strain, stronger effect = higher value
Outline: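 Part of a panel of yeast mutants defective in DNA damage repair or cell cycle regulation. Each strain is grown with compound, and inhibition is calculated relative to solvent-treated cultures.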

[11] = NCI Yeast Anticancer Drug Screen. Data for the wt2 strain (AID 169);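 further: 0% = growth of vehicle-treated yeast cultures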; settings: S. cerevisiae wt2 strain growth inhibition, stronger effect = higher value
Outline: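 Read-out: growth inhibition versus vehicle-treated control cultures after compound exposure of the yeast strain.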

[12] = NCI Yeast Anticancer Drug Screen. Data for the mlh1 strain (AID 171);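 further: 0% = growth of vehicle-treated control cultures of the same strain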; settings: S. cerevisiae mlh1 strain growth inhibition, stronger effect = higher value
Outline: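 Read-out: growth inhibition versus vehicle controls. Strain: engineered yeast with a defined DNA repair or cell cycle defect, compound-treated.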

[13] = NCI Yeast Anticancer Drug Screen. Data for the sgs1 strain (AID 173);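 further: 0% = growth of vehicle-only control cultures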; settings: S. cerevisiae sgs1 mutant, stronger effect = higher value
Outline: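 Read-out: yeast growth inhibition relative to vehicle controls, following compound exposure of a strain with a defined DNA repair/cell cycle alteration.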

[14] = NCI Yeast Anticancer Drug Screen. Data for the mlh1 rad18 strain (AID 175); settings: S. cerevisiae mlh1 rad18 strain growth inhibition, stronger effect = higher value
Outline: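 Yeast w/ defined DNA-repair lesions; compound exposure; growth vs vehicle controls → % inhibition.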

[15] = NCI Yeast Anticancer Drug Screen. Data for the rad18 strain (AID 177); settings: S. cerevisiae rad18 mutant growth inhibition, stronger effect = higher value
Outline: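 Readout: growth inhibition vs vehicle controls. Cells: genetically altered yeast strain, DNA repair defect.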

[16] = at 5.0 µM (retest, dose inferred, filed as 0.5)
[17] = at 50.0 µM (retest, dose inferred, filed as 5.0)

Measured: growth inhibition

CCC/C(Cl)=N\OC(=O)Nc1ccc(Br)cc1
inactive: [1]; at 1.2 µM 13% | [1]; at 3.7 µM 14% | [1]; at 11.0 µM 58% | [2]; at 1.2 µM 26% | [2]; at 3.7 µM 31% | [2]; at 11.0 µM 56% | [3]; at 1.2 µM 9% | [3]; at 3.7 µM 16% | [4]; at 1.2 µM 32% | [4]; at 3.7 µM 40% | [4]; [16] 9% | [5]; at 1.2 µM 16% | [5]; at 3.7 µM 27% | [5]; [16] -16% | [6]; at 1.2 µM 32% | [6]; at 3.7 µM 33% | [7]; [16] 9% | [8]; at 1.2 µM 10% | [8]; at 3.7 µM 15% | [9]; [16] -22% | [10]; at 1.2 µM 1% | [10]; at 3.7 µM 17% | [10]; [16] -48% | [10]; at 11.0 µM 63% | [11]; at 1.2 µM 25% | [11]; at 3.7 µM 33% | [12]; at 1.2 µM 14% | [12]; at 3.7 µM 19% | [13]; at 1.2 µM 65% | [13]; at 3.7 µM 62% | [14]; [16] 61%
active: [1]; at 33.0 µM 97% | [1]; at 100.0 µM 98% | [2]; at 33.0 µM 77% | [2]; at 100.0 µM 81% | [3]; at 11.0 µM 82% | [3]; at 33.0 µM 98% | [3]; at 100.0 µM 99% | [4]; at 11.0 µM 86% | [4]; at 33.0 µM 97% | [4]; [17] 99% | [4]; at 50.0 µM 88.2% | [4]; at 100.0 µM 98% | [5]; at 11.0 µM 77% | [5]; at 33.0 µM 98% | [5]; [17] 99% | [5]; at 50.0 µM 92% | [5]; at 100.0 µM 99% | [6]; at 11.0 µM 90% | [6]; at 33.0 µM 98% | [6]; at 100.0 µM 99% | [7]; [17] 99% | [7]; at 50.0 µM 84% | [8]; at 11.0 µM 84% | [8]; at 33.0 µM 98% | [8]; at 100.0 µM 99% | [9]; [17] 99% | [9]; at 50.0 µM 89.8% | [10]; at 33.0 µM 94% | [10]; [17] 99% | [10]; at 50.0 µM 87.6% | [10]; at 100.0 µM 96% | [11]; at 11.0 µM 90% | [11]; at 33.0 µM 98% | [11]; at 100.0 µM 99% | [12]; at 11.0 µM 76% | [12]; at 33.0 µM 97% | [12]; at 100.0 µM 98% | [13]; at 11.0 µM 94% | [13]; at 33.0 µM 98% | [13]; at 100.0 µM 98% | [14]; [17] 99% | [14]; at 50.0 µM 83.8% | [15]; at 1.2 µM 71% | [15]; at 3.7 µM 77% | [15]; at 11.0 µM 93% | [15]; at 33.0 µM 97% | [15]; at 100.0 µM 98%

N#Cc1ccc(C2NN=CC23C(=O)c2ccccc2OC3c2ccccc2)cc1 (stereo not drawn)
active: [4]; at 50.0 µM 73.3% | [5]; [17] 85% | [5]; at 50.0 µM 77% | [7]; [17] 93% | [7]; at 50.0 µM 77.5%
inactive: [1]; at 1.2 µM 0% | [1]; at 3.7 µM 0% | [1]; at 11.0 µM -1% | [1]; at 33.0 µM -2% | [1]; at 100.0 µM 2% | [2]; at 1.2 µM -2% | [2]; at 3.7 µM 0% | [2]; at 11.0 µM -1% | [2]; at 33.0 µM -3% | [2]; at 100.0 µM 3% | [3]; at 1.2 µM -4% | [3]; at 3.7 µM -2% | [3]; at 11.0 µM 5% | [3]; at 33.0 µM -3% | [3]; at 100.0 µM 2% | [4]; at 1.2 µM 2% | [4]; at 3.7 µM 4% | [4]; [16] 10% | [4]; at 11.0 µM -6% | [4]; at 33.0 µM 5% | [4]; [17] 66% | [4]; at 100.0 µM 3% | [5]; at 1.2 µM 2% | [5]; at 3.7 µM -2% | [5]; [16] -19% | [5]; at 11.0 µM -3% | [5]; at 33.0 µM -4% | [5]; at 100.0 µM 1% | [6]; at 1.2 µM 0% | [6]; at 3.7 µM 1% | [6]; at 11.0 µM 5% | [6]; at 33.0 µM 3% | [6]; at 100.0 µM 3% | [7]; [16] -22% | [8]; at 1.2 µM -2% | [8]; at 3.7 µM 2% | [8]; at 11.0 µM 5% | [8]; at 33.0 µM -1% | [8]; at 100.0 µM 5% | [10]; at 1.2 µM -7% | [10]; at 3.7 µM 0% | [10]; [16] -28% | [10]; at 11.0 µM 7% | [10]; at 33.0 µM -2% | [10]; [17] 16% | [10]; at 50.0 µM 64% | [10]; at 100.0 µM 0% | [11]; at 1.2 µM 0% | [11]; at 3.7 µM 0% | [11]; at 11.0 µM 2% | [11]; at 33.0 µM 1% | [11]; at 100.0 µM 3% | [13]; at 1.2 µM 0% | [13]; at 3.7 µM -4% | [13]; at 11.0 µM -3% | [13]; at 33.0 µM -3% | [13]; at 100.0 µM -1% | [14]; [16] -14% | [14]; [17] 60% | [14]; at 50.0 µM 56.4% | [15]; at 1.2 µM -3% | [15]; at 3.7 µM -4% | [15]; at 11.0 µM -3% | [15]; at 33.0 µM -16% | [15]; at 100.0 µM -1%

O=C(Nc1ccc(Cl)cc1)OCC#CCCl
inactive: [1]; at 1.2 µM -1% | [1]; at 3.7 µM 1% | [1]; at 11.0 µM 12% | [1]; at 33.0 µM 10% | [1]; at 100.0 µM 9% | [4]; at 1.2 µM -4% | [4]; at 3.7 µM -9% | [4]; [16] 8% | [4]; at 11.0 µM -6% | [4]; at 33.0 µM 15% | [4]; [17] 7% | [4]; at 50.0 µM 10.9% | [4]; at 100.0 µM 28% | [5]; at 1.2 µM 3% | [5]; at 3.7 µM 3% | [5]; [16] 6% | [5]; at 11.0 µM 4% | [5]; at 33.0 µM 2% | [5]; [17] 18% | [5]; at 50.0 µM 2.65% | [5]; at 100.0 µM 8% | [6]; at 1.2 µM 3% | [6]; at 3.7 µM 12% | [6]; at 11.0 µM -5% | [6]; at 33.0 µM -4% | [6]; at 100.0 µM 24% | [8]; at 1.2 µM -6% | [8]; at 3.7 µM -3% | [8]; at 11.0 µM -3% | [8]; at 33.0 µM 1% | [8]; at 100.0 µM 2% | [9]; [16] 5% | [9]; [17] 7% | [9]; at 50.0 µM -19.2% | [10]; at 1.2 µM -1% | [10]; at 3.7 µM 3% | [10]; [16] 4% | [10]; at 11.0 µM 4% | [10]; at 33.0 µM 3% | [10]; [17] 23% | [10]; at 50.0 µM 18.1% | [10]; at 100.0 µM 1%
active: [2]; at 1.2 µM 76% | [2]; at 3.7 µM 92% | [2]; at 11.0 µM 97% | [2]; at 33.0 µM 98% | [2]; at 100.0 µM 98% | [7]; [16] 96% | [7]; [17] 98% | [7]; at 50.0 µM 96.7% | [11]; at 1.2 µM 95% | [11]; at 3.7 µM 98% | [11]; at 11.0 µM 99% | [11]; at 33.0 µM 99% | [11]; at 100.0 µM 99% | [12]; at 1.2 µM 83% | [12]; at 3.7 µM 94% | [12]; at 11.0 µM 97% | [12]; at 33.0 µM 98% | [12]; at 100.0 µM 98%
